Experimental data published in PubChem BioAssay (NCI).
Compounds without any hit were thinned out: in the full panel of roughly 79,000, 15% have a hit. Cut-off read from the data, not from the text of the source: active = growth inhibition above about 70%; inactive = the rest. Where a SMILES comes first, the peptide text is derived from it. [ ]: non-standard residue; d: D form. Ac5c = NC1(C(=O)O)CCCC1

Assays:
[1] = NCI Yeast Anticancer Drug Screen. Data for the rad50 strain (AID 155);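 note: 0% = growth of vehicle-only cultures of the same strain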; conditions: S. cerevisiae rad50 strain growth inhibition; at 50.0 µM; stronger effect = higher value
In short: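 Inhibition values express reduced yeast growth in compound-treated cultures relative to vehicle-treated controls.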

[2] = NCI Yeast Anticancer Drug Screen. Data for the mec2-1 strain (AID 157); conditions: S. cerevisiae mec2-1 strain, at 50.0 µM, stronger effect = higher value
In short: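 Vehicle-treated cultures served as reference for growth inhibition of compound-exposed mec2-1 yeast.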

[3] = NCI Yeast Anticancer Drug Screen. Data for the sgs1 mgt1 strain (AID 161);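 note: 0% = growth of cultures given vehicle only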; conditions: S. cerevisiae sgs1 mgt1 strain, at 50.0 µM, stronger effect = higher value
In short: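 Read-out: growth inhibition vs vehicle controls. Cells: mutant yeast strain deficient in DNA damage repair.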

[4] = NCI Yeast Anticancer Drug Screen. Data for the cln2 rad14 strain (AID 165);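 note: 0% = growth equal to vehicle treated cultures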; conditions: S. cerevisiae cln2 rad14 strain, at 50.0 µM, stronger effect = higher value
In short: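 Each compound was tested on cln2 rad14 yeast. Inhibition of growth was calculated against vehicle-exposed controls.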

[5] = NCI Yeast Anticancer Drug Screen. Data for the bub3 strain (AID 167); conditions: S. cerevisiae bub3 mutant strain, at 50.0 µM, stronger effect = higher value
In short: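 Steps: expose the mutant yeast strain to compound; grow alongside vehicle-treated cultures; measure growth; express inhibition against the vehicle cultures.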

[6] = NCI Yeast Anticancer Drug Screen. Data for the mlh1 rad18 strain (AID 175); conditions: S. cerevisiae mlh1 rad18 strain growth inhibition; at 50.0 µM; stronger effect = higher value
In short: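 Vehicle-treated cultures served as the reference for growth inhibition in a yeast strain carrying DNA damage repair alterations exposed to each compound.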

Measured: growth inhibition

COc1cccc(Cc2c3cc(OC)ccc3cc[n+]2C)c1
inactive: [1] 33.3% | [2] 10.8% | [3] 34.2% | [4] 27.7% | [5] 59% | [6] 52.7%

CCOc1ccccc1NC(=S)NC(=O)CCc1ccccc1
inactive: [1] -12.9% | [2] 14.2% | [3] 41.9% | [4] -35% | [5] 31.6% | [6] 21.8%

COc1cccc(-c2nsc(=O)o2)c1
inactive: [1] 41.5% | [2] 23.1% | [3] 24.3% | [4] -1.4% | [5] 52.6% | [6] 32.6%

Oc1ccc2cc(O)ccc2c1
inactive: [1] -5.45% | [2] -25.6% | [3] -1.7% | [4] -7.8% | [5] -20.4% | [6] -5.85%

O=C(Oc1c(Cl)c(Cl)c(Cl)c(Cl)c1Cl)Oc1c(Cl)c(Cl)c(Cl)c(Cl)c1Cl
inactive: [1] -13.7% | [2] -8.25% | [3] 19.1% | [4] -15.1% | [5] 12.8% | [6] 3.4%

O=C(NNC(=O)c1ccc2ccccc2c1)c1cccc(Br)c1
inactive: [1] -21.1% | [2] -20.6% | [3] -6.55% | [4] 10.1% | [5] -5.6% | [6] -7.95%

CNC(=O)OCc1c(COC(=O)NC)c2n(c1C)CS(=O)(=O)C2
inactive: [1] -6.15% | [2] -16% | [3] -10.4% | [4] 6.5% | [5] 12.1% | [6] 15.5%

COC(=O)C1(NC(=O)C(C)NC(=O)C(CCCCN)NC(=O)C(CC(C)C)NC(C)=O)CCCC1 (stereo unspecified) (Ac-LKA[Ac5c]-OMe; configuration not given here)
inactive: [1] 3.1% | [2] 4.7% | [3] 13.8% | [4] -6.25% | [5] -7.8% | [6] 8.05%

CC(=O)c1cc2ccccc2n(O)c1=N
inactive: [1] -32.9% | [2] -10.8% | [3] -24% | [4] 17.1% | [5] -15.2% | [6] -17.3%

FC(F)(F)c1ccc2nc[nH]c2c1
inactive: [1] 5.3% | [2] -10.2% | [3] -3.15% | [4] -10.4% | [5] 9.6% | [6] 6.95%

O/N=C1\CCCCC1C(NO)c1ccccc1 (stereo unspecified)
inactive: [1] 2.4% | [2] -4.25% | [3] -7.9% | [4] -16.4% | [5] -12.2% | [6] 9.35%

Nc1ccc(C(=O)NO)c(O)c1
inactive: [1] 6.2% | [2] 18.9% | [3] -7.55% | [4] -41.8% | [5] 18.7% | [6] -6%

CCO/C=N\C1=C(C#N)SC2=N/C(=C\c3ccco3)C(=O)N21
inactive: [1] 6.1% | [2] -19.2% | [3] -7.4% | [4] 5.65% | [5] 0.45% | [6] -17.3%

NC(CCSCC(F)F)C(=O)O (stereo unspecified)
inactive: [1] 19.4% | [2] 8.9% | [3] 3.95% | [4] 6.95% | [5] -22% | [6] 25.4%

COC1=C(C(C2=C(OC)CC(C)(C)CC2=O)c2ccc3c(c2)OCO3)C(=O)CC(C)(C)C1
inactive: [1] 31.6% | [2] 7.7% | [3] -9.05% | [4] 0.3% | [5] -0.65% | [6] 11.9%

N#CNC(=NCCO)NCCO
inactive: [1] 25.8% | [2] 7.3% | [3] -2.25% | [4] 11.3% | [5] -0.35% | [6] 26.6%

O=C(O)C1=C(C(=O)O)C2CCCC3C4CCCCC4N(N1)C23 (stereo unspecified)
inactive: [1] 20.1% | [2] -13.9% | [3] -20.4% | [4] 3.9% | [5] 1.15% | [6] 22.9%

CCOc1nc(-c2ccccc2)cc(-c2ccc(N3CCOCC3)cc2)c1C#N
inactive: [1] 19% | [2] 9.55% | [3] -7.4% | [4] -11.6% | [5] -4.5% | [6] 27.5%

CC(C)(C)CP(=S)(CCP(CCP(=S)(CC(C)(C)C)CC(C)(C)C)CCP(=S)(CC(C)(C)C)CC(C)(C)C)CC(C)(C)C
inactive: [1] -0.75% | [2] -14.6% | [3] -18% | [4] 9.6% | [5] 0.65% | [6] -16.1%

O=C(Nc1ccc(Cl)cc1)P(=O)(O)c1ccccc1
inactive: [1] -11.8% | [2] -0.95% | [3] -23.1% | [4] -26.8% | [5] -16.8% | [6] 18.1%

O=C(O)CC1CC(=O)c2cccn21 (stereo unspecified)
inactive: [1] -4.35% | [2] 4.85% | [3] -8.15% | [4] 3.6% | [5] 0.8% | [6] -34%

O=COCCc1ccccc1
inactive: [1] -17.9% | [2] -6.2% | [3] 8.35% | [4] 5.4% | [5] -8.15% | [6] 3.7%

COC1(OC)c2no[n+]([O-])c2CCC1O (stereo unspecified)
inactive: [1] -6.6% | [2] -17.4% | [3] -24.1% | [4] 10% | [5] 4% | [6] -4.45%

O=c1[nH]ncc(N/N=C(/C=C/c2ccc(C/C(=N/Nc3cn[nH]c(=O)c3Cl)c3ccccc3)cc2)c2ccccc2)c1Cl
inactive: [1] 30.1% | [2] 8.8% | [3] 33.2% | [4] -15.6% | [5] 9.65% | [6] 4%

CC(=O)Nc1ccc(N=C2c3ccccc3-c3ccc([N+](=O)[O-])cc32)cc1
inactive: [1] -6.1% | [2] -10.8% | [3] 11.2% | [4] -11.7% | [5] -5.7% | [6] -13.6%

O=C(CNC(=O)c1ccccc1)Nc1ccc([N+](=O)[O-])cc1
inactive: [1] 15.2% | [2] -0.65% | [3] -1.5% | [4] 26.8% | [5] 22.6% | [6] 5.7%

O=C(/C=C/c1cccc2ccccc12)c1ccccc1Cl
inactive: [1] 52.9% | [2] -9.25% | [3] 7.65% | [4] 16.9% | [5] -6.65% | [6] 35.2%

O=C(Nc1ccn(C2CCC(COC(c3ccccc3)(c3ccccc3)c3ccccc3)O2)c(=O)n1)c1ccccc1 (stereo unspecified)
inactive: [1] 8.05% | [2] 19.4% | [3] 27.6% | [4] -25% | [5] -26.2% | [6] 16.9%

Cc1c2oc3c(C)ccc(C(=O)NCCc4ccccn4)c3nc-2c(C(=O)NCCc2ccccn2)c(N)c1=O
inactive: [1] 5.9% | [2] -8.05% | [3] 4.05% | [4] 4.9% | [5] -5.45% | [6] -6.9%

NC(N)=NS(=O)(=O)c1ccc(N2C(=O)CC3(CCCC3)C2=O)cc1
inactive: [1] 10.8% | [2] -2.25% | [3] -16.8% | [4] 17.6% | [5] 13.4% | [6] 6.75%

NC(=O)c1[nH]c(N=Nc2ccc(S(N)(=O)=O)cc2)nc1N
inactive: [1] 28.6% | [2] 13.6% | [3] 15% | [4] -5.1% | [5] -15.7% | [6] 17.9%

O=C(O)C1(C(=O)O)CC2C3C=CC(C3)C2C1 (stereo unspecified)
inactive: [1] -7.75% | [2] -11.7% | [3] 0.35% | [4] -48.8% | [5] 18.8% | [6] 20.5%

Cc1cccc(C)c1NC(=O)C1C(=O)N(c2c(C)cccc2C)C(=O)/C1=N\NC(N)=S (stereo unspecified)
inactive: [1] -15.2% | [2] -24.4% | [3] -37.4% | [4] -9.5% | [5] -31.1% | [6] -34.9%

COCc1ccnn1-c1ccccc1C
inactive: [1] -5.85% | [2] 13.5% | [3] 9.3% | [4] -8.45% | [5] 5.2% | [6] -6.05%

CC(=O)Nc1nc2nccn2c(=O)[nH]1
inactive: [1] -5.7% | [2] -3.1% | [3] -6.5% | [4] -28.3% | [5] -2.4% | [6] 2%

COc1cc(=O)n2c3ccccc3n(C)c2c1C#N
inactive: [1] -9.75% | [2] -16.9% | [3] -0.95% | [4] -0.25% | [5] -4.35% | [6] 41.8%

Nc1c(-c2nc3ccccc3[nH]2)sc(=S)n1-c1ccccc1
inactive: [1] -6.4% | [2] -21.4% | [3] 1.75% | [4] 2.2% | [5] -4.2% | [6] -17.9%

COC1(OC)CCCc2c1no[n+]2[O-]
inactive: [1] -43.4% | [2] -11.3% | [3] -50.2% | [4] -16.7% | [5] 16.5% | [6] -21.2%

C=CCNC(=S)/N=C/C(C(=O)Nc1ccccc1)=C(/C)O
inactive: [1] -55.6% | [2] -18.1% | [3] -41.2% | [4] -27.2% | [5] -50.9% | [6] -20.6%

Cc1ccc(SCc2cn(C3OC(CO)C(O)C3O)c(=O)[nH]c2=O)cc1 (stereo unspecified)
inactive: [1] 25.3% | [2] 20.4% | [3] 12.9% | [4] 22.6% | [5] -1.4% | [6] 12.2%

O=C(CCCCCCCCC(=O)OCCCn1cc(C(=O)NC(=O)OCc2ccccc2)c(=O)[nH]c1=O)OCCCn1cc(C(=O)NC(=O)OCc2ccccc2)c(=O)[nH]c1=O
inactive: [1] -28.6% | [2] -41.7% | [3] -25.6% | [4] 1.7% | [5] -24.2% | [6] -36.8%
